Drawing on ChEMBL document CHEMBL3988442, “University of Dundee, Small-Polar-MMV Screening Library” (2021), this text covers Percent Effect for 46 compounds.

In assay [1] the target is T1, Aspartate--tRNA(Asp/Asn) ligase (Mycobacterium tuberculosis (strain ATCC 25618 / H37Rv)) (UniProt P9WFW3). Note: in the data most compounds retested in dose-response had high values.
T1 sequence (whole entry): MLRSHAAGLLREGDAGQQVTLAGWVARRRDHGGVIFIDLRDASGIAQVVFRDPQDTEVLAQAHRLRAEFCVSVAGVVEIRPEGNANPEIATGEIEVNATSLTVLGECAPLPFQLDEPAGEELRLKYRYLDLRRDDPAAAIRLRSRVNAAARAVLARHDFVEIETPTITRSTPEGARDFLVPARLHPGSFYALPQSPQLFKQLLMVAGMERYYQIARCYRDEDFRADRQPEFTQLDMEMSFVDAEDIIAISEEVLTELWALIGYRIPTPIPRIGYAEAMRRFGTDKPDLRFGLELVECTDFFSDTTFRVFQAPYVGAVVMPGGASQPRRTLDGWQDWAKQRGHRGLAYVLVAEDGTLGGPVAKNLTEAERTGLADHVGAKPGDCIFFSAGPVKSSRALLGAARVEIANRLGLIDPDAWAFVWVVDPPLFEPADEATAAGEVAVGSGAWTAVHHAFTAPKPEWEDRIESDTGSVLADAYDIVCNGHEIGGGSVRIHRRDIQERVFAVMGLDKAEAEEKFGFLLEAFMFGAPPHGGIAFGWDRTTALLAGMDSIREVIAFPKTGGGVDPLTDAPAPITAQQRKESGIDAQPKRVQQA
Briefly: Assay for Asp RNA synthetase-1 from Mycobacterium tuberculosis. The assay is classed as functional. Set-up: scale not given: direction of the effect not stated beside the values. Particulars: 30 µM.

In assay [2] the target is Shiga toxin 2 (Escherichia coli O157:H7) (UniProt P09385+P09386). In words: E. coli 0.157:H7 Shiga Toxin SOP - stx2 screening assay. It counts as functional. Set-up: scale not given: direction of the effect not stated beside the values. Conditions: 30 µM.

With `N#Cc1ccccc1CN1C[C@@H]2CC[C@H](C1)N(CC1CC1)C2=O`, the Percent Effect in assay [1] was 2.11%; in assay [2], -9.72%.
For `Cc1nn(C)c(N(C)C)c1CNCCNS(C)(=O)=O`, the Percent Effect in assay [1] was -4.66%; in assay [2], 17.7%.
For the compound `Cc1nc2ccccc2nc1CN1CCCC1Cn1cncn1` (configuration not stated), the Percent Effect is -6.08% in assay [1] and 7.83% in assay [2].
Consider `Cc1cc(C)n(C2CN(CC(=O)N(C)Cc3ccc(C)o3)C2)n1`, for which the Percent Effect in assay [1] was -0.898%; in assay [2] it was 0.889%.
On to `CSc1ncccc1C(=O)N1CCC(c2nc3c(C)cccc3[nH]2)CC1`, for which the Percent Effect in assay [1] is 3.63%; in assay [2], -17.2%.
On the same counts, the results for `CC(C)NC(=O)N1CC[C@@H]2CN(Cc3cccc(Cl)c3)S(=O)(=O)[C@@H]2CC1` are 5.42% and -9.22%.
On the same counts, the results for `CC(Cn1cccn1)NCc1nc(-c2cccc(Cl)c2)no1` (configuration not stated) are -3.34% and 22.5%.
On the same counts, the results for `CCn1ccnc1CNCC1CCN(CC(O)c2ccccc2)CC1` (configuration not stated) are -3.48% and 0.429%.
Consider `COc1ccc(-c2nc(CN3CC(n4nc(C)cc4C)C3)no2)cc1`, for which the figures for the Percent Effect in assay [1] and in assay [2] were 5.02% and -49.6%, respectively.
As to `Cc1cc(C)nc(CCNC(=O)C(c2ccc(F)cc2)N(C)C)n1` (configuration not stated), the Percent Effect in assay [1] is -1.5%; in assay [2], -52.8%.
On to `CCOc1ccc(C(=O)NS(=O)(=O)c2cncc(Br)c2)cc1OC`, for which the Percent Effect was -5.81% in assay [1] and -12% in assay [2].
On the same counts, the results for `CC(C)CC(=O)N1CCc2nc(N3CCOCC3)nc(NC(C)C)c2C1` are -3.63% and 6.88%.
`Cc1cc(NC(=O)CCc2ccsc2)n(C)n1`: the Percent Effect in assay [1] is 1.87%; in assay [2], -17.7%.
As to `Cc1cc2c(=O)n3c(nc2s1)CCN(Cc1ccncc1)CC3`, the Percent Effect is -2.01% in assay [1] and -22.9% in assay [2].
With `CCc1nnc(CN(C)c2nc(C3CCCC3)nc3c2cnn3C)o1`, the Percent Effect is -4.57% in assay [1] and 13.2% in assay [2].
With `NC(=O)C1CN(C(=O)Nc2ccccc2N2CCCCCC2)CCO1` (configuration not stated), the Percent Effect in assay [1] came to 0.991%; in assay [2] it was 7.25%.
`Cc1ccc(N2CC[C@H](OCC3CC3)[C@@H]2Cc2cnn(C)c2)nn1`: the Percent Effect is 2.69% in assay [1] and -6.34% in assay [2].
On the same counts, the results for `CC(C)c1ncc2c(n1)CN(Cc1nc(-c3cccs3)no1)CC2` are 0.321% and 13.1%.
With `Cc1ncsc1C(=O)NCCn1nc(C2CCNC2)c2cccnc21` (configuration not stated), the Percent Effect was -3.63% in assay [1] and -7% in assay [2].
On the same counts, the results for `CCn1nnc2cc(C(=O)N3CCCC3Cn3cc(C)cn3)ccc21` (configuration not stated) are -2.54% and 0.821%.
`CCO[C@H]1CO[C@@]2(CCCN(Cc3nc(C)cs3)C2)C1`: the Percent Effect was -4.51% in assay [1] and -13.5% in assay [2].
`COCCOc1ncccc1CNCc1c(C)nn(C)c1N(C)C`: the Percent Effect is -5.91% in assay [1] and 7.43% in assay [2].
As to `O=C(NCC(=O)N1CCCCC1)c1ccoc1`, the Percent Effect was 6.71% in assay [1] and -16.3% in assay [2].
Turning to `Cc1ccccc1-c1cncc(C2CCN(C)CC2)n1`, the Percent Effect is 2.52% in assay [1] and -4.06% in assay [2].
For the compound `O=C(c1ccccc1OCC1CC1)N1CCCC(n2ccnc2)C1` (configuration not stated), the figures for the Percent Effect in assay [1] and in assay [2] were 6.48% and -13.9%, respectively.
For the compound `CC(O)CN1CCN(C(=O)c2ccc(N(C)C)nn2)CC1` (configuration not stated), the figures for the Percent Effect in assay [1] and in assay [2] were -6.65% and -70.5%, respectively.
In the case of `CC(NC(=O)CSCC#N)c1cccc(NC(=O)c2ccccc2)c1` (configuration not stated), the Percent Effect stood at 1.91% in assay [1] and 6.38% in assay [2].
For `Cn1ccc(C(=O)N2CCCC(Cc3cccc4ncccc34)C2)n1` (configuration not stated), the figures for the Percent Effect in assay [1] and in assay [2] were -2.07% and -7.58%, respectively.
With `Cc1ncccc1NC(=O)C1=NOC2(CCN(Cc3nccs3)C2)C1` (configuration not stated), the Percent Effect in assay [1] was 10.6%; in assay [2], -15.4%.
Take `CN(Cc1ccc(F)cc1)CC1(O)CCCN(CC(C)(C)C)C1=O` (configuration not stated): the Percent Effect in assay [1] is -0.167%; in assay [2], 28.1%.
For `CC(NC(=O)CCC(=O)c1cccs1)c1nnc2n1CCCCC2` (configuration not stated), the results for the Percent Effect in assay [1] and in assay [2] were 3.67% and 18.5%, respectively.
As for `COC(=O)c1cccc(C(=O)N2CCN(c3cccc(C)c3C)CC2)n1`, the Percent Effect in assay [1] is -1.18%; in assay [2] it was -18.6%.
Turning to `CC(CN1CCC2(CC1)c1nc[nH]c1CCN2S(C)(=O)=O)C(F)(F)F` (configuration not stated), the Percent Effect was 2.76% in assay [1] and 4.49% in assay [2].
For `Cc1cccc(CN2CCc3ncnc(N4CCOCC4)c3CC2)n1`, the figures for the Percent Effect in assay [1] and in assay [2] were -3.01% and -8.89%, respectively.
With `Cc1nnc(C(C)N2CCN(Cc3ccc(C#N)cc3)CC2)o1` (configuration not stated), the Percent Effect in assay [1] was -2.07%; in assay [2], 20%.
In the case of `CC(NC(=O)COc1nc(C(C)(C)C)no1)c1ccco1` (configuration not stated), the Percent Effect in assay [1] was -2.04%; in assay [2], 16.4%.
For `O=C1NCC2(CCCN(CCc3ccccc3)C2)Oc2ccccc21` (configuration not stated), the Percent Effect in assay [1] was -2.1%; in assay [2] it was -68.8%.
On to `COc1nn(C)cc1C(=O)N1CCC(c2nnc(C3CC3)o2)CC1`, for which the Percent Effect in assay [1] is -1.47%; in assay [2], -8.92%.
Consider `O=C(NCCCOCC1CCCO1)c1cccnc1N1CCCC1` (configuration not stated), for which the Percent Effect in assay [1] is -1.51%; in assay [2], -14.1%.
In the case of `CCc1cc(NCC(O)CN2CCCCC2)n2ncnc2n1` (configuration not stated), the Percent Effect in assay [1] is 8.06%; in assay [2], -8.11%.
On to `CS(=O)(=O)N1CCC2(CN(C(=O)c3cccnc3)C2)C1`, for which the Percent Effect in assay [1] is -2.07%; in assay [2], -24.7%.
Take `CC(NC(=O)c1cc(-c2cccc(Cl)c2)no1)C(=O)N1CCCC1` (configuration not stated): the Percent Effect is 0.15% in assay [1] and -14.8% in assay [2].
As to `COc1cc(CN2CC[C@@]3(CCCO3)[C@@H](O)C2)ccc1F`, the Percent Effect was determined as 4.99% in assay [1] and 3% in assay [2].
For the compound `Cn1c(NCC(O)c2ccc(F)cc2F)c(C#N)c(=O)n(C)c1=O` (configuration not stated), the Percent Effect in assay [1] was -5.91%; in assay [2], -8.41%.
Consider `Cc1cnn(CC2CCCN2C(=O)c2ccc(C(N)=O)cn2)c1` (configuration not stated), for which the Percent Effect in assay [1] is -2.92%; in assay [2], 11.5%.
Take `CC(=O)Nc1ncc(S(=O)(=O)Nc2ccc(F)cc2F)s1`: the results for the Percent Effect in assay [1] and in assay [2] were 2.53% and -38.5%, respectively.
